The campaign covered roughly 1,200 compounds. About 290 (24%) were called active. Inconclusive results (about 9%) are left out. How the calls were made is not given here. Only a sample is shown. Results with a measured potency or affinity are listed apart.

The assay is described as follows: cytotoxicity in EBV lymphoblastoid cells, dose response, cytotoxicity control, cell-based, plate reader, cherry-picks, set 2 (AID 504882). The settings on record: EBV lymphoblastoid cells (LCL) viability; series mostly up to 19.5 µM.
Turning to `CC(C)CC1C(=O)N(Cc2cn(CC3CCCCC3)nn2)CCS(=O)(=O)N1Cc1ccc(-c2ccc(F)nc2)cc1` (stereo not drawn), the call was inactive.

As for `CCOC(=O)OC(C)OC(=O)[C@@H]1N2C(=O)[C@@H](NC(=O)[C@H](N)c3ccccc3)[C@H]2SC1(C)C` (stereo partly drawn), the call was inactive.

In the case of `CCCc1cc(=O)[nH]c(SCC(=O)NC2CCCCC2)n1`, the compound was classed as inactive.

For the compound `Cc1ccc(C)c(N2CCN(S(=O)(=O)c3ccc4c(c3)CCN4C(=O)CCC(=O)O)CC2)c1`, the compound was classed as inactive. With `Cc1ccnc(SCCn2c(N3CCN(c4ccccc4)CC3)nc3c2c(=O)[nH]c(=O)n3C)n1`, the compound was classed as inactive. In the case of `O=C(CCC(=O)NNC(=O)Nc1cccc(Cl)c1)NCc1ccccc1`, the result was inactive.

As for `Cc1ccccc1C(=O)NC(=S)Nc1ccc(N2CCN(C(=O)c3ccccc3)CC2)cc1`, the call was inactive. Turning to `COCCNC(=O)NC12CC3(C)CC(C)(CC(C)(C3)C1)C2`, the outcome was inactive.

Consider `COCCn1c(SCc2ccc(C(=O)OC)o2)nnc1-c1c[nH]c2ccccc12`, for which the result was inactive. As for `COc1ccc(C(=O)Nc2cccc(C(=O)N/N=C/c3ccc(OC)cc3OC)c2)cc1`, the compound was classed as inactive. Take `CCOc1ccc(OCc2cccc(C(=O)N3CCCC3)c2)cc1`: the result was inactive. As for `O=S(=O)(N/N=C/c1ccccc1F)c1ccccc1`, the result was inactive. For the compound `CSc1nc2cc3c(cc2n1C(=O)c1ccc(C)cc1)OCCO3`, the result was inactive. As to `Nc1cc2ccncc2c2ccccc12`, the compound was called inactive. As for `CC(C)NCC(O)COc1cccc2ccccc12` (stereo not drawn), the compound was called inactive.

Regarding `COc1ccc(-n2c(C)c([N+](=O)[O-])c3ccc(O)c(CN(C)C)c32)cc1`, the compound was classed as inactive. Consider `Cc1ccc(C(=O)NCC(=O)N(C)Cc2cccc(F)c2)s1`, for which the result was inactive. For `COc1ccc(-n2c(C)c(C(C)=O)c3cc(O)ccc32)cc1`, the compound was called inactive.

Regarding `CC(CNC1CCCCC1)OC(=O)c1ccccc1` (stereo not drawn), the call was inactive.

Consider `CC(C)c1ccc(OCc2cccc(C(=O)N/N=C/c3cccnc3)c2)cc1`, for which the compound was classed as inactive. `CC(C)(C)c1ccc(-c2noc(CCC(N)=O)n2)cc1`: the call was inactive. On to `COCCn1c(SCC(=O)NCc2ccco2)nnc1-c1c[nH]c2ccccc12`, for which the compound was classed as inactive.

For `CCOC(=O)C1=C(C)NC(C)=C(C(=O)OCC)C1C(=O)OCC(=O)N(C)C1CCS(=O)(=O)C1` (stereo not drawn), the outcome was inactive. Regarding `COc1ccc(-c2csc3ncnc(NCCCO)c23)cc1`, the call was inactive. Consider `COc1cccc(CC(=O)NNC(=O)c2ccc3c(c2)OCO3)c1`, for which the result was inactive. Next, `COc1cc(C2NC(=O)NC(C)=C2C(=O)OC2CCCC(C)C2)cc(Br)c1O` (stereo not drawn): “inactive”; `CCCN(CC)c1ncnc2[nH]ncc12`: “inactive”. Regarding `Cc1cc(N2CCOCC2)c2c(N)c(Br)cc(C)c2n1`, the compound was called inactive.

For `CCOc1ccccc1C(=O)NC1CC2CCCC(C1)N2Cc1nnnn1Cc1ccco1` (stereo not drawn), the compound was called inactive. For the compound `Nc1ncnc(N2CCc3ccccc32)c1[N+](=O)[O-]`, the compound was called inactive.

As for `CCn1c(NC(=O)c2ccc(C)cc2)c2ccccc2nc1=O`, the call was inactive. For the compound `CC(=O)Nc1ccc(C=NNc2nnc(NN=Cc3ccc(NC(C)=O)cc3)c3ccccc23)cc1`, the compound was called inactive. The result for `CCn1c2ccccc2c2cc(NC(=O)c3ccccc3-c3ccccc3C(=O)O)ccc21` reads “inactive”; that for `CCCN(CCC)c1ncnc2nc[nH]c12`, “inactive”; that for `COc1ccc(CC(C)NCC(O)c2ccc(O)c(NC=O)c2)cc1` (stereo not drawn), “inactive”. Take `O=C(c1cccs1)N1CC=C(c2ccccc2)CC1`: the outcome was inactive.

On to `CCN1C(=O)[C@@H]2[C@@H](c3ccc(-c4ccc(Cl)c(Cl)c4)cc3)N3CCC[C@@]3(C(=O)OC)[C@@H]2C1=O`, for which the compound was classed as inactive. As to `CCOC(=O)N1CCN(C(=O)C2CCC(=O)N(Cc3ccccc3OC)C2)CC1` (stereo not drawn), the outcome was inactive. Consider `Cc1ccc(-c2cc(N)n3nc(-c4ccc(C)cc4)cc3n2)cc1`, for which the result was inactive. Consider `O=[N+]([O-])c1ccc2ncnc(N3CCN(Cc4ccc5c(c4)OCO5)CC3)c2c1`, for which the compound was classed as inactive.

With `Fc1ccc2[nH]c3c(N4CCN(c5ccccc5)CC4)ncnc3c2c1`, the result was inactive. On to `CC(C)(C)OC(=O)N1Cc2ccccc2C[C@H]1C(=O)NCC(=O)Nc1ccc2c(c1)OCCO2`, for which the result was inactive.

As for `O=C(C1CCCCC1)N1CCN(c2ncccn2)CC1`, the compound was called inactive. `COC(=O)c1ccccc1NC(=O)CC(=O)Nc1ccccc1C(=O)OC`: the result was inactive. As to `O=C(NCCCN1CCCCC1)c1ccc2c(c1)NC(=O)c1ccccc1S2`, the compound was classed as inactive. `CCOc1ccc(NC(=O)c2ccc(N3CC4CC(C3)c3cccc(=O)n3C4)c(NC(=O)c3cccnc3)c2)cc1` (stereo not drawn): the compound was classed as inactive. As to `CSc1ccccc1OCc1cc(C(=O)N2CCC[C@H]2C(N)=O)no1`, the compound was called inactive. In the case of `COC(CNC(=O)c1ccc(N2CCC3(CC2)OCCO3)c([N+](=O)[O-])c1)OC`, the compound was classed as inactive.

For `Cc1ccnc(NC(=O)c2ccc(C(=O)c3ccccc3)cc2)c1`, the outcome was inactive.

With `COc1ccc(C(=O)Nc2cc(C)c(NC(=O)c3ccccc3OC)cn2)cc1`, the call was inactive. For `COc1ccccc1-c1ccccc1C1=CC(=O)CC(C)(C)C1=O`, the call was inactive.

Turning to `COc1ccc(C2=NN(C(=O)CSC3=NN4CCCC(=O)N=C4S3)C(c3cccc(OC)c3OC)C2)cc1` (stereo not drawn), the result was inactive.

In the case of `O=C(O)c1ccc(N/N=C/c2cc3cc4c(cc3nc2Cl)OCCO4)cc1`, the result was inactive.

In the case of `Clc1ccc(-c2ccnc(Oc3ccc4ccccc4c3)n2)cc1`, the result was inactive.

Take `CCOC(=O)[C@H]1[C@H]2COc3ccc(OC)cc3[C@@H]2N2C(=O)CN(C)C(=O)[C@@]12C`: the call was inactive. Next, `CN(C)CCCC1(c2ccc(F)cc2)OCc2cc(C#N)ccc21` (stereo not drawn): “inactive”; `CC1(C)Cc2nc3sc4c(SCC(=O)O)ncnc4c3cc2CO1`: “inactive”. For `COc1ccc(C=C2OC(=O)C(C(C)=O)=C2O)cc1`, the call was inactive.

`COc1ccc(-c2oc3ncnc(NCCN4CCOCC4)c3c2-c2ccc(OC)cc2)cc1`: the call was inactive. As for `CCN(CC(=O)Nc1ccc(NC(C)=O)cc1)C(=O)c1cccnc1Sc1ccc(C)c(C)c1`, the compound was classed as inactive. Consider `COc1ccc(N2Cc3cccc(C(=O)NC(C)CCc4ccco4)c3C2=O)cc1` (stereo not drawn), for which the result was inactive. Regarding `COc1ccc(-c2cc(C(=O)N3CCCC3)no2)cc1`, the compound was classed as inactive. As for `CC(Sc1nc(-c2ccc(F)cc2)cs1)C(=O)N1c2ccccc2CC1C` (stereo not drawn), the compound was called inactive. For the compound `Cc1ccc(CN2C(=O)CCC2C(=O)NCCCN2CCC(C)CC2)cc1` (stereo not drawn), the compound was called inactive. The result for `Cc1cnc(NC(=O)c2ccc(OCC3CCCO3)cc2)s1` (stereo not drawn) reads “inactive”.

Turning to `CCN(CC)S(=O)(=O)c1ccc(N=NC2=C(O)CCCC2=O)cc1`, the result was inactive. As for `O=C(O)c1ccc(N/N=C/c2ccc3ncccc3c2)cc1`, the call was inactive. With `CCN(CC)S(=O)(=O)c1cccc(-n2c(O)c(C=Nc3ccccc3C(=O)O)c3ccccc3c2=O)c1`, the outcome was inactive.
